According to ChEMBL document CHEMBL1961873, “Compounds: GSK PKIS; Assays: Nanosyn kinase panel” (2012):
“And” between values parts separate entries of the source, which are not always exact repeats. Equal entries are not always repeated.
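Also: mean inhibition of MST1, reported as part of the GSK PKIS dataset.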

The compounds below were run against T1, Serine/threonine-protein kinase 4 (Homo sapiens) (UniProt Q13043). Conditions: at 0.1 µM.
T1 sequence (whole entry): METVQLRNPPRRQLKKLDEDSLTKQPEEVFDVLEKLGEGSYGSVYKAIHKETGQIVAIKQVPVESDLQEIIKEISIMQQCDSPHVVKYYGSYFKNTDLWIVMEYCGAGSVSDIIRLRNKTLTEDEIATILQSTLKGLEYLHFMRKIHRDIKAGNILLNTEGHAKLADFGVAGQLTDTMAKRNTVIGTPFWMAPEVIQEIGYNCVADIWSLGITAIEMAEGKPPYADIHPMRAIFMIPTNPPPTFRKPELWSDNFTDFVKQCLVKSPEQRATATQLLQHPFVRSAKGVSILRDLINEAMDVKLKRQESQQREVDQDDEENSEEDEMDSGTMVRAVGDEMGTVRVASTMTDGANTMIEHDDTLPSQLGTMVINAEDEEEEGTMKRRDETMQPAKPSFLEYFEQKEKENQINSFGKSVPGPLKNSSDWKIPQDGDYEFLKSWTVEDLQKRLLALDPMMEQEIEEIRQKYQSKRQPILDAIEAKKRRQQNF
With `NS(=O)(=O)c1ccc(N/N=C2\C(=O)Nc3ccc(C(=O)NCc4ccncc4)cc32)cc1` the inhibition was 36.8%. Work on `CCCNc1cccc(-n2ncc3c(N/N=C/c4ccncc4)ncnc32)c1` yielded an inhibition of 4.12%. For `c1cnn2ncc(-c3ccnc(NCCCN4CCOCC4)n3)c2c1`, the inhibition was 2.04%. For `O=C(Nc1n[nH]c2nnc(-c3cccnc3)cc12)C1CC1`, the inhibition was -0.95%. For `COC(=O)Nc1nc2cc(Oc3ccc(NC(=O)Nc4ccccc4)cc3)ccc2[nH]1`, the inhibition was 3.7%. Work on `Fc1ccc(Nc2nccc(-c3c(-c4ccc(C(F)(F)F)cc4)nn4ncccc34)n2)cc1F` yielded an inhibition of 6.25%. With `CCS(=O)(=O)c1ccc(OC)c(Nc2ncc(-c3cccc(F)c3)o2)c1` the inhibition was 3.31%. With `CN1CCC(C(=O)Nc2n[nH]c3nc(-c4ccc(O)cc4)c(Br)cc23)CC1` the inhibition was 6.69% and 1.72%. `CC1=C(C(=O)Nc2ccc3[nH]nc(C)c3c2)C(c2ccc(C(F)(F)F)cc2)CC(=O)N1` (configuration not stated) was tested, and the inhibition was 5.04%. In the case of `COc1cccc(-n2ncc3c(N/N=C/c4ccc(C(=O)NCCN(C)C)cc4)ncnc32)c1`, the inhibition is reported as 4.6%. With `N#Cc1ccc2c(-c3ccnc(NC4CC4)n3)c(-c3ccc(F)cc3)nn2c1` the inhibition was 0.26%. With `COc1ccc(Nc2ncc(-c3ccccc3)o2)cc1OC` the inhibition was 0.86%. For `Nc1nccc(-c2c(-c3ccc(F)cc3)ncn2C2CCNCC2)n1`, the inhibition was -3.42% and 0.28%. Compound `Cc1cc(O)cc(C)c1/C=C/c1cncc(C(N)=O)c1` has an inhibition of 2.44%. Compound `N#Cc1cccc(Nc2ncc(-c3ccccc3)o2)c1` has an inhibition of 3%. For `CC1=C(C(=O)Nc2ccc3[nH]ncc3c2)C(c2ccc(F)cc2)N=C(c2ccc(C(F)(F)F)nc2)N1` (configuration not stated), the inhibition was 2.29%. Compound `COc1cc2c(cc1Nc1nc(Nc3cccc(F)c3C(N)=O)c3cc[nH]c3n1)N(C(=O)CN1CCN(C(C)C)CC1)CC2` has an inhibition of 0.17%.
